Where “and” joins values, the source holds several entries; their conditions need not be identical. Identical values can stand only once. The campaign covered roughly 5,500 compounds. About 2,000 (36%) were called active. Roughly 18% stayed inconclusive and do not appear here. No stated cut-off is given here; in the data, active means normalized growth mostly below about 0.91 (no sharp cut-off); inconclusive means no clear call, values can overlap the other calls; inactive means mostly above about 0.92. Some of the results follow.
Experiment: chemical genetic growth profiling, strain panel (AID 1159580);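 further: tested at 20 µM; growth read once vehicle control cultures reached saturation at 30 °C; 1 = growth at the plate median or of vehicle wells; lower values mean less growth of the strain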
Conditions: S. cerevisiae deletion strains, growth OD

Measured: normalized growth

CC(C(=O)O)c1cccc(C(=O)c2ccccc2)c1 (stereo not drawn)
inactive: locus YAL013W, strain DEP1, hits give low values 1.01 | locus YAL021C, strain ccr4, hits give low values 0.995 | locus YAL026C, strain drs2, hits give low values 0.981 | locus YAL030W, strain snc1, hits give low values 0.997 | locus YAL040C, strain CLN3, hits give low values 1 | locus YBL061C, strain skt5, hits give low values 0.998 | locus YBR009C, strain hhf1, hits give low values 0.979 | locus YBR021W, strain FUR4, hits give low values 1.01 | locus YBR023C, strain chs3, hits give low values 0.985 | locus YBR171W, strain sec66, hits give low values 0.98 | locus YBR229C, strain ROT2, hits give low values 1 | locus YBR231C, strain swc5, hits give low values 1 | locus YBR279W, strain paf1, hits give low values 0.972 | locus YCL011C, strain gbp2, hits give low values 0.991 | locus YCL016C, strain dcc1, hits give low values 0.969 | locus YCL029C, strain bik1, hits give low values 0.962 | locus YCL061C, strain MRC1 (second series), hits give low values 1.01 | locus YCL069W, strain vba3, hits give low values 0.983 | locus YCR088W, strain abp1, hits give low values 0.989 | locus YDL005C, strain med2, hits give low values 0.98 | locus YDL035C, strain GPR1, hits give low values 1 | locus YDL040C, strain nat1, hits give low values 0.986 | locus YDL074C, strain BRE1, hits give low values 1.06 | locus YDL101C, strain DUN1, hits give low values 1 | locus YDL134C, strain PPH21, hits give low values 0.994 | locus YDL185W, strain tfp1, hits give low values 0.941 | locus YDL192W, strain arf1, hits give low values 0.978 | locus YDR001C, strain nth1, hits give low values 0.983 | locus YDR069C, strain doa4, hits give low values 0.984 | locus YDR101C, strain arx1, hits give low values 1.02 | locus YDR137W, strain rgp1, hits give low values 0.953 | locus YDR159W, strain sac3, hits give low values 0.928 | locus YDR162C, strain NBP2, hits give low values 0.979 | locus YDR195W, strain ref2 1.02 | locus YDR297W, strain sur2, hits give low values 0.982 | locus YDR318W, strain mcm21, hits give low values 0.969 | locus YDR334W, strain swr1, hits give low values 0.984 | locus YDR335W, strain msn5, hits give low values 1.01 | locus YDR363W, strain ESC2, hits give low values 0.998 | locus YDR388W, hits give low values 0.989 | locus YDR392W, strain spt3, hits give low values 0.871 | locus YDR502C, strain sam2, hits give low values 1 | locus YEL003W, strain gim4, hits give low values 1 | locus YEL037C, strain rad23, hits give low values 0.987 | locus YEL061C, strain CIN8 (second series), hits give low values 0.996 | locus YEL061C, strain CIN8, hits give low values 1 | locus YER002W, strain NOP16, hits give low values 0.992 | locus YER015W, strain faa2, hits give low values 0.966 | locus YER016W, strain bim1, hits give low values 0.974 | locus YER110C, hits give low values 0.957 | locus YER111C, strain swi4, hits give low values 0.979 | locus YER155C, strain BEM2 (second series), hits give low values 0.986 | locus YER155C, strain BEM2, hits give low values 0.994 | locus YER167W, strain BCK2, hits give low values 1 | locus YFR010W, strain ubp6, hits give low values 1 | locus YGL078C, strain dbp3, hits give low values 0.99 | locus YGL086W, strain mad1, hits give low values 1.01 | locus YGL167C, strain pmr1, hits give low values 0.991 | locus YGL173C, strain kem1, hits give low values 1.01 | locus YGL227W, strain vid30, hits give low values 1 | locus YGL240W, strain doc1, hits give low values 0.995 | locus YGL248W, strain PDE1, hits give low values 1.02 | locus YGL253W, strain hxk2, hits give low values 0.984 | locus YGR078C, strain PAC10, hits give low values 1.02 | locus YGR135W, strain pre9, hits give low values 0.958 | locus YGR229C, strain SMI1, hits give low values 1.01 | locus YGR252W, strain gcn5, hits give low values 1.03 | locus YHR013C, strain ard1, hits give low values 0.964 | locus YHR027C, strain rpn1, hits give low values 1.01 | locus YHR030C, strain SLT2, hits give low values 0.982 and 1.04 | locus YHR079C, strain IRE1 (second series), hits give low values 0.974 | locus YHR079C, strain IRE1, hits give low values 1.04 | locus YHR094C, strain hxt1, hits give low values 0.979 | locus YHR129C, strain ARP1, hits give low values 0.987 | locus YHR142W, strain chs7, hits give low values 0.966 | locus YHR200W, strain rpn10, hits give low values 0.955 | locus YIL066C, strain RNR3, hits give low values 1.02 | locus YIL073C, strain SPO22, hits give low values 0.868 | locus YIL125W, strain kgd1, hits give low values 0.984 | locus YIR030C, strain dcg1, hits give low values 0.961 | locus YJL092W, strain hpr5, hits give low values 0.997 | locus YJL095W, strain BCK1 (second series), hits give low values 0.978 | locus YJL095W, strain BCK1, hits give low values 1.05 and 1.01 | locus YJL115W, strain asf1, hits give low values 0.98 | locus YJL129C, strain trk1, hits give low values 0.942 | locus YJL134W, strain LCB3, hits give low values 0.991 | locus YJL154C, strain vps35, hits give low values 0.982 | locus YJL164C, strain tpk1, hits give low values 0.985 | locus YJL166W, strain qcr8, hits give low values 0.999 | locus YJL168C, strain set2, hits give low values 0.978 | locus YJL187C, strain SWE1 (second series), hits give low values 1.03 | locus YJR043C, strain POL32, hits give low values 1.03 | locus YJR066W, strain TOR1, hits give low values 0.965

Reference: PubChem BioAssay AID1159580 (chemical genetic matrix, 2015)
